Screens deposited in PubChem by National Center for Advancing Translational Sciences (NCATS).
VP16 counter: Gal4-VP16 reporter inhibition counter-screen; Drosophila S2 Gal4-VP16 UAS-luciferase, luminescence, 20 h; Potency, µM (top dose mostly 53.6 µM), actives largely listed as inhibitors; 3.5% of 310,000 active; AID 2546;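 also: Gal4-VP16 expression switched on by copper sulfate through the metallothionein promoter; nearly all actives have a fitted effect of over 50% in size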
TRPV1 potentiator: potentiators of human vanilloid receptor 1 (TRPV1); Q8NER1; TRPV1-expressing cells, Fluo-8 calcium influx, capsaicin EC20 potentiation; potentiation, % at 8.33 µM; 0.02% of 320,000 active; in the data active = potentiation above about 80%; inconclusive = between about 30% and that limit
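Fluo-8 calcium influx in TRPV1-expressing cells, kinetic read (ex 480/em 520 nm). Compound added and read 3 min for agonist activity, followed by capsaicin at EC20 final and 2 min further read for enhancement.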
uPA surface inh: cell surface uPA generation inhibition; cell surface uPA generation assay, qHTS; Potency, µM (highest dose often 38.3 µM), most hits filed as inhibitors; 0.31% of 330,000 active; AID 540303; active = well fitted inhibition curve with a large enough effect; inconclusive = small, poorly fitted or top-dose-only effect; inactive = no such curve, though single readings can be large or run the other way; tested in mouse RAW 264.7 cells; also: nearly all actives have a fitted effect of over 55% in size
TRPV1 agonist: human TRPV1 agonism | Q8NER1 | TRPV1-expressing cells, Fluo-8 calcium influx, agonist mode | activation, % at 8.33 µM | 0.19% of 320,000 active | AID 540275; in the data active = activation above about 80%; inconclusive = between about 30% and that limit
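Fluo-8 calcium influx in TRPV1-expressing cells, kinetic read (ex 480/em 520 nm). Compound added and read 3 min for agonist activity, followed by capsaicin at EC20 final and 2 min further read for enhancement.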
RORg inh: ROR gamma (mouse) transcription inhibition. Drosophila S2 Gal4-RORgamma UAS-luciferase reporter, 20 h. 5.4% of 310,000 active. AID 2551. Potency, µM (top dose mostly 53.6 µM), hits mostly inhibitors. P51450; also: nearly all actives have a fitted effect of over 60% in size
Target sequence (P51450 whole entry, looked up, the tested form may be a part): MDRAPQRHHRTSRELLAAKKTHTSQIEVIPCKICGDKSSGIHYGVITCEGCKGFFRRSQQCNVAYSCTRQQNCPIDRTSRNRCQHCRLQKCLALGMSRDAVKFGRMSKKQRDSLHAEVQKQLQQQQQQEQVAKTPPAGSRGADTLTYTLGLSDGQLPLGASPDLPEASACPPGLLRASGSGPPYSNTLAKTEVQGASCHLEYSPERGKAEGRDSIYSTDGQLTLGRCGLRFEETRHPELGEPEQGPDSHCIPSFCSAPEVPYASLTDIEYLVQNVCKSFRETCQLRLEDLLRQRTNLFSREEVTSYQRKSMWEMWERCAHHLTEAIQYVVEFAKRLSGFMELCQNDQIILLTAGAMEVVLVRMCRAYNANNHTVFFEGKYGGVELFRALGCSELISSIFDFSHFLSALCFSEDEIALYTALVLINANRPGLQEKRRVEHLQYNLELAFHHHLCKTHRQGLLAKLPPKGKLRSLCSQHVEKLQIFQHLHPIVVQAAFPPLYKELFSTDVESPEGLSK
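Read-out: Photinus luciferase luminescence; inhibitors lower reporter signal. Insect Schneider cells with Gal4-ROR gamma fusion under metallothionein promoter, UAS reporter; 700 uM final copper sulfate induction, 20 hr, ambient temperature.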
Large screens that a line does not name were inactive; ! = not active in a repeat. Only some compounds are listed: those with a hit (about 5.8% of all), similar ones and a draw of the others. Unless noted, calls follow the shape of the dose curve; as a rule, active = well fitted curve in the direction sought with a large enough effect; inconclusive = small, poorly fitted or top-dose-only effect, or another doubt; inactive = no such curve, though single readings can be large; an effect the other way counts as inactive or inconclusive.

OC12C3C4CC5C6C4C1C6C(C53)N2CCc1cccc(F)c1 (centres undefined)	none (no result: TRPV1 potentiator, uPA surface inh, TRPV1 agonist)
COc1cccc(-n2c(=S)[nH]c3ccccc3c2=O)c1	VP16 counter inconclusive, RORg inh 4.5µM
CN(C)c1nc(C=C(C#N)C#N)c(Cl)n1-c1ccc(F)cc1	uPA surface inh inconclusive, RORg inh 14µM
ClC1=C(Cl)C(Cl)(Cl)C(Cl)=C1Cl	VP16 counter inconclusive, RORg inh 18µM (no result: TRPV1 potentiator, uPA surface inh, TRPV1 agonist)
N#CC(C#N)=Cc1ccc(O)c(O)c1	VP16 counter 14µM!, uPA surface inh inconclusive, RORg inh 16µM
COP(=S)(OC)Oc1ccc([N+](=O)[O-])cc1	VP16 counter 10µM!, RORg inh 11µM! (no result: TRPV1 potentiator, uPA surface inh, TRPV1 agonist)
N#CCc1ccccc1	none (no result: TRPV1 potentiator, uPA surface inh, TRPV1 agonist)
CCOC(=O)c1cccc(NC2c3ccccc3C(=O)N2Cc2ccco2)c1 (centres undefined)	VP16 counter 13µM, RORg inh inconclusive
Nc1c([N+](=O)[O-])ccc(Oc2ccccc2)c1Cl	none (no result: TRPV1 potentiator, uPA surface inh, TRPV1 agonist)
CCn1c(=O)oc2cc(NC(=O)CCl)ccc21	VP16 counter inconclusive, RORg inh 11µM
COc1ccc(O)c2c(=O)c3c(OC)cc4c(c3oc12)C1C=COC1O4 (centres undefined)	VP16 counter inconclusive, RORg inh 0.71µM (no result: uPA surface inh)
C=CCn1c(-c2ccc([N+](=O)[O-])cc2)n[nH]c1=S	VP16 counter inconclusive, RORg inh 11µM
CCOC(=O)c1ncn2c1CN(C)C(=O)c1cc(N=[N+]=[N-])ccc1-2	none (no result: TRPV1 potentiator, uPA surface inh, TRPV1 agonist)
O=C(NCc1cccs1)c1cc(C2CC2)on1	uPA surface inh inconclusive
C[C@]1(O)CCC2C3CC[C@@H]4CC(=O)CC[C@]4(C)C3CC[C@@]21C (some centres undefined)	none (no result: VP16 counter, TRPV1 potentiator, TRPV1 agonist, RORg inh)
O=[N+]([O-])/C=C1\NCCN1Cc1ccc(Cl)nc1	none
O=C(O)COc1nc(Cl)c(Cl)cc1Cl	none (no result: TRPV1 potentiator, uPA surface inh, TRPV1 agonist)
O=[N+]([O-])NC1=NCCN1Cc1ccc(Cl)nc1	TRPV1 potentiator inconclusive, uPA surface inh 1.1µM
C=C(C)[C@]12C[C@@H](C)[C@@]34OC(Cc5ccccc5)(O[C@@H]1[C@@H]3C=C(COC(=O)Cc1cc(I)c(O)c(OC)c1)C[C@]1(O)C(=O)C(C)=C[C@@H]41)O2	none (no result: TRPV1 potentiator, uPA surface inh, TRPV1 agonist)
COc1cc2c(cc1O)[C@@H]1Cc3ccc(OC)c(O)c3CN1CC2	uPA surface inh 4.5µM (no result: VP16 counter, RORg inh)
CC(C)(C)c1cc(C=C(C#N)C#N)cc(C(C)(C)C)c1O	uPA surface inh inconclusive (no result: VP16 counter, RORg inh)
COc1ccc(N(CC(=O)Nc2ccccc2C(F)(F)F)C2=NC3CS(=O)(=O)CC3S2)cc1 (centres undefined)	uPA surface inh inconclusive
CCNN	none (no result: TRPV1 potentiator, uPA surface inh, TRPV1 agonist)
CC(=O)c1cn(CCCOc2ccccc2)c2ccccc12	VP16 counter 6.3µM, uPA surface inh inconclusive, RORg inh inconclusive
O=c1c2ccccc2[nH]c(=S)n1-c1ccc(Br)cc1	VP16 counter 1.4µM, RORg inh 0.89µM
CCCCc1ncc(CN2CCCC(C(=O)c3ccc(SC)cc3)C2)[nH]1 (centres undefined)	RORg inh 11µM
O=C(COc1ccc(S(=O)(=O)N2CCOCC2)cc1)N1CCN(Cc2ccc3c(c2)OCO3)CC1	VP16 counter inconclusive (no result: uPA surface inh)
Nc1ccc(-c2ccc(N)c(Cl)c2)cc1Cl	none (no result: TRPV1 potentiator, uPA surface inh, TRPV1 agonist)
C=CC(N)=O	none (no result: TRPV1 potentiator, uPA surface inh, TRPV1 agonist)
O=[N+]([O-])c1ccc(NCc2ccc(Cl)cc2)c2ccncc12	VP16 counter 11µM
CCCCNC(=O)n1c(NC(=O)OC)nc2ccccc21	none (no result: TRPV1 potentiator, uPA surface inh, TRPV1 agonist)
C[C@]12CC(=CO)C(=O)C[C@@H]1CC[C@@H]1[C@@H]2CC[C@@]2(C)[C@H]1CC[C@]2(C)O	VP16 counter 10µM, RORg inh inconclusive (no result: uPA surface inh)
C=CCn1c(O)c(/C=C2/C=c3ccccc3=N2)c(=O)[nH]c1=S	VP16 counter inconclusive
CC(C)(C)OC(=O)C(Br)CCBr (centres undefined)	none (no result: TRPV1 potentiator, uPA surface inh, TRPV1 agonist)
N#CN=C1SCCN1Cc1ccc(Cl)nc1	none (no result: TRPV1 potentiator, uPA surface inh, TRPV1 agonist)
Cc1ccc2c(Cl)cc(Cl)c(OCC(=O)N(C(C)C)C(C)C)c2n1	TRPV1 agonist inconclusive, RORg inh 6.3µM
O=c1c2ccc(Cl)cc2[nH]c(=S)n1-c1cccnc1	VP16 counter inconclusive, RORg inh 14µM
O=C(N/N=C1/CN2CCC1CC2)c1cc2ccccc2cc1O	VP16 counter 13µM, RORg inh 3.5µM
CN(C)C(=O)Nc1cccc(C(F)(F)F)c1	none (no result: TRPV1 potentiator, uPA surface inh, TRPV1 agonist)
CCCCNS(=O)(=O)c1ccc(OCC(=O)N2CCN(Cc3ccc4c(c3)OCO4)CC2)cc1	VP16 counter 5.6µM
ClC1=C(Cl)C(Cl)(C2(Cl)C(Cl)=C(Cl)C(Cl)=C2Cl)C(Cl)=C1Cl	VP16 counter 7.1µM, RORg inh 8.9µM (no result: TRPV1 potentiator, uPA surface inh, TRPV1 agonist)
